As a reminder, the AC50 is the concentration at which the activity in the assay is half-maximal.

From PubChem BioAssay (EPA / NIEHS) come the findings set out here.

The structures appear in SMILES notation. Calls of active or inactive are those of the source. The calls were made as follows: active = hit-call score of the fitted dose curve at least 0.9, where 1 is the maximum; inactive = score below 0.9.

Holding throughout (conditions): mRNA level, 48 h; actives raise or lower the signal
Read-out in assay [1]: Pro-epidermal growth factor (Homo sapiens) (UniProt P01133)
Briefly: LTEA_HepaRG_EGF: Life Technologies and Expression Analysis (LTEA) Assay for Epidermal growth factor (EGF) using HepaRG (AID 2283489). The gist of the method: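 HepaRG cells (~100,000/well, 48 h pre-culture) exposed in duplicate for 48 h in serum-free induction medium to 8 half-log concentrations up to 100 uM in 0.5% DMSO. EGF mRNA by qRT-PCR, normalized to ACTB/GAPDH/POLR2A; bidirectional fit versus DMSO.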

Read-out in assay [2]: Early growth response protein 1 (EGR1) transcription factor, EGR1 (gene 1958)
Briefly: LTEA_HepaRG_EGR1: Life Technologies and Expression Analysis (LTEA) Assay for Early growth response protein 1 (EGR1) transcription factor using HepaRG (AID 2283490). The essentials: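 HepaRG, 48 h exposure, 8-pt half-log series from 100 uM, 0.5% DMSO vehicle; EGR1 transcript by TaqMan qRT-PCR (Fluidigm array), housekeeping-normalized; bidirectional fit relative to DMSO baseline.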

Read-out in assay [3]: Ezrin (EZR), EZR (gene 7430)
Briefly: LTEA_HepaRG_EZR: Life Technologies and Expression Analysis (LTEA) Assay for Ezrin (EZR) using HepaRG (AID 2283491). The essentials:
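EZR transcript levels came from Fluidigm qRT-PCR and were normalized to three housekeeping genes after 48 h chemical exposure of HepaRG cells. Dosing used an 8-point half-log series with a 100 uM top concentration in 0.5% DMSO, tested in duplicate; both directions were fitted versus vehicle.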

Read-out in assay [4]: Cytochrome P450 3A7 (Homo sapiens) (UniProt P24462)
Briefly: LTEA_HepaRG_CYP3A7: Life Technologies and Expression Analysis (LTEA) Assay for CYP3A7 using HepaRG (AID 2283492). The essentials:
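Differentiated HepaRG cells in serum-free induction medium exposed 48 h in duplicate to 8-point half-log series from 100 uM top in 0.5% DMSO. CYP3A7 mRNA by qRT-PCR, normalized to ACTB/GAPDH/POLR2A, bidirectional fit versus DMSO.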

Read-out in assay [5]: CYP3A5 (gene 1577)
Briefly: LTEA_HepaRG_CYP3A5: Life Technologies and Expression Analysis (LTEA) Assay for CYP3A5 using HepaRG (AID 2283493). The essentials:
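Human HepaRG hepatic cells receive 48 h chemical treatment at eight concentrations (half-log steps from 100 uM) in 0.5% DMSO. Expression of CYP3A5 is quantified by Fluidigm qRT-PCR and normalized to three reference genes.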

Read-out in assay [6]: Fatty Acid-Binding Protein 1 (FABP1), FABP1 (gene 2168)
Briefly: LTEA_HepaRG_FABP1: Life Technologies and Expression Analysis (LTEA) Assay for Fatty Acid-Binding Protein 1 (FABP1) using HepaRG (AID 2283494). The essentials: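 qRT-PCR readout of FABP1 transcript (normalized to three housekeeping genes) after 48 h chemical exposure of HepaRG cells; eight concentrations, half-log steps, max 100 uM, 0.5% DMSO vehicle; gain or loss fitted relative to DMSO baseline.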

Read-out in assay [7]: Cytochrome P450 4A22 (Homo sapiens) (UniProt Q5TCH4)
Briefly: LTEA_HepaRG_CYP4A22: Life Technologies and Expression Analysis (LTEA) Assay for Cytochrome P450 4A22 (CYP4A22) using HepaRG (AID 2283495). The essentials: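 Differentiated HepaRG cells in serum-free induction medium exposed 48 h in duplicate to eight half-log concentrations up to 100 uM in 0.5% DMSO. CYP4A22 mRNA quantified by TaqMan qRT-PCR, normalized to ACTB, GAPDH and POLR2A; bidirectional fit versus DMSO.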

Read-out in assay [8]: Cytochrome P450 7A1 (Homo sapiens) (UniProt P22680)
Briefly: LTEA_HepaRG_CYP7A1: Life Technologies and Expression Analysis (LTEA) Assay for Cytochrome P450 7A1 (CYP7A1) using HepaRG (AID 2283496). The gist of the method: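 HepaRG, 48 h exposure, 8-pt half-log series from 100 uM, 0.5% DMSO vehicle, duplicates. Readout: TaqMan qRT-PCR mRNA vs three housekeeping genes; bidirectional curve fit against DMSO baseline.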

Read-out in assay [9]: Glutathione S-Transferase (GSTA2), GSTA2 (gene 2939)
Briefly: LTEA_HepaRG_GSTA2: Life Technologies and Expression Analysis (LTEA) Assay for Glutathione S-Transferase (GSTA2) using HepaRG (AID 2283497). The essentials: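 qRT-PCR readout of GSTA2 transcript, normalized to three housekeeping genes, fitted bidirectionally against 0.5% DMSO baseline. Differentiated HepaRG cells received compound for 48 h at 8 concentrations (top 100 uM, half-log steps).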

Read-out in assay [10]: Glutamate-cysteine ligase catalytic (GCLC), GCLC (gene 2729)
Briefly: LTEA_HepaRG_GCLC: Life Technologies and Expression Analysis (LTEA) Assay for Glutamate-cysteine ligase catalytic (GCLC) using HepaRG (AID 2283498). The gist of the method:
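HepaRG, 48 h exposure, 8-pt half-log series from 100 uM, 0.5% DMSO vehicle; TaqMan qRT-PCR for GCLC mRNA, housekeeping-normalized; bidirectional curve fit vs DMSO baseline.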

Read-out in assay [11]: Glutamate-cysteine ligase regulatory (GCLM), GCLM (gene 2730)
Briefly: LTEA_HepaRG_GCLM: Life Technologies and Expression Analysis (LTEA) Assay for Glutamate-cysteine ligase regulatory (GCLM) using HepaRG (AID 2283500). The gist of the method:
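Endpoint is GCLM transcript level by qRT-PCR, normalized to three housekeeping genes, after 48 h chemical exposure of human HepaRG cells (0.5% DMSO vehicle, top 100 uM, half-log dilutions). Fitting was bidirectional relative to DMSO.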

Read-out in assay [12]: Glutathione S-transferase M3 (GSTM3), GSTM3 (gene 2947)
Briefly: LTEA_HepaRG_GSTM3: Life Technologies and Expression Analysis (LTEA) Assay for Glutathione S-transferase M3 (GSTM3) using HepaRG (AID 2283501). The gist of the method:
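Differentiated human HepaRG cells were exposed in duplicate for 48 h in serum-free induction medium, 8 points from 100 uM top in half-log steps, 0.5% DMSO. GSTM3 mRNA was measured by TaqMan qRT-PCR, normalized to ACTB, GAPDH and POLR2A; bidirectional fit versus DMSO.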

Read-out in assay [13]: Heat shock 70 kDa protein 1 (HSPA1A), gene 3303
Briefly: LTEA_HepaRG_HSPA1A: Life Technologies and Expression Analysis (LTEA) Assay for Heat shock 70 kDa protein 1 (HSPA1A) using HepaRG (AID 2283502). The gist of the method: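 Cells were plated and cultured for 48 h, then switched to serum-free induction medium. Chemicals were added at eight half-log concentrations up to 100 uM for 48 h. RNA was then isolated and HSPA1A measured by qRT-PCR with bidirectional curve fitting against DMSO.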

Read-out in assay [14]: Hypoxia-inducible factor 1-alpha (Homo sapiens) (UniProt Q16665)
Briefly: LTEA_HepaRG_HIF1A: Life Technologies and Expression Analysis (LTEA) Assay for Hypoxia-inducible factor 1 (HIF1A) Trancription factor using HepaRG (AID 2283503). The gist of the method:
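HIF1A transcript level read by qRT-PCR (ACTB, GAPDH, POLR2A normalization) after 48 h chemical exposure of HepaRG cultures. Eight half-log concentrations, top 100 uM, 0.5% DMSO vehicle, duplicates; bidirectional curve fit against DMSO baseline.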

Read-out in assay [15]: 3-Hydroxy-3-Methylglutaryl-CoA Synthase 2 (HMGCS2), HMGCS2 (gene 3158)
Briefly: LTEA_HepaRG_HMGCS2: Life Technologies and Expression Analysis (LTEA) Assay for 3-Hydroxy-3-Methylglutaryl-CoA Synthase 2 (HMGCS2) using HepaRG (AID 2283504). The essentials: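 Human HepaRG cells in serum-free induction medium were exposed in duplicate for 48 h to 8-point half-log series from 100 uM top in 0.5% DMSO. HMGCS2 mRNA measured by TaqMan qRT-PCR, normalised to ACTB, GAPDH, POLR2A; bidirectional fit versus DMSO.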

Read-out in assay [16]: HGF (gene 3082)
Briefly: LTEA_HepaRG_HGF: Life Technologies and Expression Analysis (LTEA) Assay for Hepatocyte Growth Facto (HGF) using HepaRG (AID 2283505). The essentials:
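Differentiated HepaRG cells in serum-free induction medium exposed 48 h in duplicate, 8 half-log concentrations from 100 uM in 0.5% DMSO. HGF mRNA by qRT-PCR, normalised to ACTB, GAPDH, POLR2A; bidirectional fitting.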

Read-out in assay [17]: Insulin Like Growth Factor 1 (IGF1), IGF1 (gene 3479)
Briefly: LTEA_HepaRG_IGF1: Life Technologies and Expression Analysis (LTEA) Assay for Insulin Like Growth Factor 1 (IGF1) using HepaRG (AID 2283506). The gist of the method: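 Cells are thawed, plated and cultured 48 h, then exposed in duplicate to chemical (highest 100 uM, half-log steps, 0.5% DMSO) for another 48 h. Total RNA is analysed by Fluidigm qRT-PCR for IGF1 expression relative to vehicle.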

Read-out in assay [18]: Intercellular Adhesion Molecule 1 (ICAM1), ICAM1 (gene 3383)
Briefly: LTEA_HepaRG_ICAM1: Life Technologies and Expression Analysis (LTEA) Assay for Intercellular Adhesion Molecule 1 (ICAM1) using HepaRG (AID 2283507). The essentials: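 Differentiated human HepaRG cells in serum-free induction medium exposed 48 h in duplicate to 8 half-log concentrations (top 100 uM, 0.5% DMSO). ICAM1 mRNA quantified by TaqMan qRT-PCR, normalized to ACTB, GAPDH and POLR2A; bidirectional fitting versus DMSO.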

Read-out in assay [19]: Insulin-like growth factor-binding protein 1 (IGFBP1), IGFBP1 (gene 3484)
Briefly: LTEA_HepaRG_IGFBP1: Life Technologies and Expression Analysis (LTEA) Assay for Insulin-like growth factor-binding protein 1 (IGFBP1) using HepaRG (AID 2283508). The essentials:
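HepaRG cells, plated 48 h then switched to serum-free induction medium, exposed in duplicate for 48 h to 8-point half-log series from 100 uM in 0.5% DMSO. mRNA measured by qRT-PCR, normalized to ACTB/GAPDH/POLR2A; bidirectional fit versus DMSO.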

Read-out in assay [20]: growth arrest and DNA damage 45 (GADD45G), GADD45G (gene 10912)
Briefly: LTEA_HepaRG_GADD45G: Life Technologies and Expression Analysis (LTEA) Assay for growth arrest and DNA damage 45 (GADD45G) using HepaRG (AID 2283499). The gist of the method:
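Differentiated human HepaRG cells, 48 h post-plating, exposed 48 h in serum-free induction medium to 8 half-log concentrations (top 100 uM, 0.5% DMSO) in duplicate. GADD45G mRNA measured by Fluidigm TaqMan qRT-PCR, normalized to ACTB, GAPDH, POLR2A; bidirectional fit versus DMSO.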

Hypoxia-inducible factor 1-alpha (Homo sapiens), sequence (Q16665 whole entry, looked up): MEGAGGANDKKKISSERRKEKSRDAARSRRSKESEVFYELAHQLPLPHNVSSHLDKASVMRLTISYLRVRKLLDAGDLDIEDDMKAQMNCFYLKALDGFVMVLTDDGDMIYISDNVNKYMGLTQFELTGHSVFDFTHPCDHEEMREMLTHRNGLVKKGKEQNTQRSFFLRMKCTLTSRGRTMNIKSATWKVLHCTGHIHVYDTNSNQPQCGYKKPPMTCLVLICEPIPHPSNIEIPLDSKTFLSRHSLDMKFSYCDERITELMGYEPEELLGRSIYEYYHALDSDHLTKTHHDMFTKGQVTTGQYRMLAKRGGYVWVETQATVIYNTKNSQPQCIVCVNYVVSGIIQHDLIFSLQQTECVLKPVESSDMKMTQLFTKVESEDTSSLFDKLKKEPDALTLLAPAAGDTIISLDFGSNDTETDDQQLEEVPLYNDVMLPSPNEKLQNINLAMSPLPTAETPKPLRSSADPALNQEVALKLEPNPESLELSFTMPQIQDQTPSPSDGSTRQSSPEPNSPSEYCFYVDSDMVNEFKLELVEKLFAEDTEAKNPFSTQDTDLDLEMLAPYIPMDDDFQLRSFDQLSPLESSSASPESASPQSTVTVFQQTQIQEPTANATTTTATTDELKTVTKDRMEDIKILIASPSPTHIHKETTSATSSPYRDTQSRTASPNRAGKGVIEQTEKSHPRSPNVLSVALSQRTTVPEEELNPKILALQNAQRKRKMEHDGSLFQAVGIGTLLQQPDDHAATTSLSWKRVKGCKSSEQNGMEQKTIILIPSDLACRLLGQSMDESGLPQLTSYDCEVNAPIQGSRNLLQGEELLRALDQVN
Cytochrome P450 3A7 (Homo sapiens), sequence (P24462 whole entry, looked up): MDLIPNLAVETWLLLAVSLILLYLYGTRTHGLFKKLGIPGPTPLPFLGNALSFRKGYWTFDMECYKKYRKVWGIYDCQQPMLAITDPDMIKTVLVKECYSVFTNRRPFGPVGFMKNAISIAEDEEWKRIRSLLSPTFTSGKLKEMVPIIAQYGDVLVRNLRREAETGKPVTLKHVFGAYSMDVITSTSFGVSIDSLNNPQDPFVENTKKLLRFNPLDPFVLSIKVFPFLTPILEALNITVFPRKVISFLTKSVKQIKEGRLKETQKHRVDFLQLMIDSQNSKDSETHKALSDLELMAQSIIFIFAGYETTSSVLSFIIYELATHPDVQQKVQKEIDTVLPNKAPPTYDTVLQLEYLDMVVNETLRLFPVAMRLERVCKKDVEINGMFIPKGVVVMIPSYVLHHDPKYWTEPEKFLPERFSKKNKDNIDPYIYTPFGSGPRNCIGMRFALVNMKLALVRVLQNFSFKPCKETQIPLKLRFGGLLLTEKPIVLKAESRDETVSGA

Consider `NCCO`, for which the compound was called inactive in [1], in assay [2], in assay [3], in assay [4], in assay [5] and in assay [6]. The outcome in assay [7], in assay [8], in assay [9], in assay [10], in assay [11] and in [12] was inactive. In addition, the compound was called inactive in assay [13], in assay [14], in [15], in assay [16], in assay [17] and in assay [18]. Besides, in [19], the outcome was inactive.

As to `C1CCC(SSC2CCCCC2)CC1`, the call in assay [1], in assay [3], in assay [4], in [5], in assay [6] and in [7] was inactive. In addition, the compound was called inactive in assay [8], in [9], in assay [10], in assay [11], in [12] and in assay [13]. Moreover, the result in assay [14], in [15], in assay [17] and in assay [19] was inactive.

As to `CC1(C)CC(N=C=O)CC(C)(CN=C=O)C1` (configuration not stated), the compound was called inactive in [2], in assay [3], in assay [4], in assay [5], in assay [7] and in [8]. Also, the compound was classed as inactive in assay [9], in [10], in assay [20], in assay [11], in [12] and in assay [14]. Besides, the compound was called inactive in [15], in assay [17], in assay [18] and in assay [19]. The AC50 in assay [6] is 26.2 µM (active).
